# PINK1 expr mod – modulators of PINK1 expression; Potency, µM (titrated, usually from 76.6 µM), inactives show at the top dose activation (PINK1 increase), most hits filed as activators; PINK1 immunofluorescence, high-content cytometry, 24 h; 410,000 tested, 0.2% active; active = well fitted activation curve with a large enough effect; inconclusive = small, poorly fitted or top-dose-only effect; cell line not stated here; also: potency is read from the fitted curve at half-maximal effect; % of control where 0% means no effect; nearly all actives have a fitted effect of over 65% in size
#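 A stable cell line was treated with compounds at 5 concentrations for 24 hours, with CCCP as control. PINK1 levels and mitochondrial localization were measured by immunofluorescence with mitochondrial, cell and nuclear markers after fixation, read by laser-scanning cytometry.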
# MLL CXXC-DNA inh – MLL CXXC-DNA interaction inhibition. Potency, µM (titrated, usually from 115 µM), for the others: top-dose activity change, negative = inhibition, usual class: inhibitors. MLL-CXXC / FITC-HOXA9 DNA fluorescence polarization. 290,000 tested, 0.037% active. Q03164; active = well fitted inhibition curve with a large enough effect in the polarisation, with a control signal flat, not every such curve was filed as active; inconclusive = small, poorly fitted or top-dose-only effect, or effect the other way, or a change in a side signal; inactive = no such curve, though single readings can be large or run the other way; the % refers to the polarisation; also: potency is read from the fitted curve at half-maximal effect
# Target sequence (Q03164 whole entry, looked up): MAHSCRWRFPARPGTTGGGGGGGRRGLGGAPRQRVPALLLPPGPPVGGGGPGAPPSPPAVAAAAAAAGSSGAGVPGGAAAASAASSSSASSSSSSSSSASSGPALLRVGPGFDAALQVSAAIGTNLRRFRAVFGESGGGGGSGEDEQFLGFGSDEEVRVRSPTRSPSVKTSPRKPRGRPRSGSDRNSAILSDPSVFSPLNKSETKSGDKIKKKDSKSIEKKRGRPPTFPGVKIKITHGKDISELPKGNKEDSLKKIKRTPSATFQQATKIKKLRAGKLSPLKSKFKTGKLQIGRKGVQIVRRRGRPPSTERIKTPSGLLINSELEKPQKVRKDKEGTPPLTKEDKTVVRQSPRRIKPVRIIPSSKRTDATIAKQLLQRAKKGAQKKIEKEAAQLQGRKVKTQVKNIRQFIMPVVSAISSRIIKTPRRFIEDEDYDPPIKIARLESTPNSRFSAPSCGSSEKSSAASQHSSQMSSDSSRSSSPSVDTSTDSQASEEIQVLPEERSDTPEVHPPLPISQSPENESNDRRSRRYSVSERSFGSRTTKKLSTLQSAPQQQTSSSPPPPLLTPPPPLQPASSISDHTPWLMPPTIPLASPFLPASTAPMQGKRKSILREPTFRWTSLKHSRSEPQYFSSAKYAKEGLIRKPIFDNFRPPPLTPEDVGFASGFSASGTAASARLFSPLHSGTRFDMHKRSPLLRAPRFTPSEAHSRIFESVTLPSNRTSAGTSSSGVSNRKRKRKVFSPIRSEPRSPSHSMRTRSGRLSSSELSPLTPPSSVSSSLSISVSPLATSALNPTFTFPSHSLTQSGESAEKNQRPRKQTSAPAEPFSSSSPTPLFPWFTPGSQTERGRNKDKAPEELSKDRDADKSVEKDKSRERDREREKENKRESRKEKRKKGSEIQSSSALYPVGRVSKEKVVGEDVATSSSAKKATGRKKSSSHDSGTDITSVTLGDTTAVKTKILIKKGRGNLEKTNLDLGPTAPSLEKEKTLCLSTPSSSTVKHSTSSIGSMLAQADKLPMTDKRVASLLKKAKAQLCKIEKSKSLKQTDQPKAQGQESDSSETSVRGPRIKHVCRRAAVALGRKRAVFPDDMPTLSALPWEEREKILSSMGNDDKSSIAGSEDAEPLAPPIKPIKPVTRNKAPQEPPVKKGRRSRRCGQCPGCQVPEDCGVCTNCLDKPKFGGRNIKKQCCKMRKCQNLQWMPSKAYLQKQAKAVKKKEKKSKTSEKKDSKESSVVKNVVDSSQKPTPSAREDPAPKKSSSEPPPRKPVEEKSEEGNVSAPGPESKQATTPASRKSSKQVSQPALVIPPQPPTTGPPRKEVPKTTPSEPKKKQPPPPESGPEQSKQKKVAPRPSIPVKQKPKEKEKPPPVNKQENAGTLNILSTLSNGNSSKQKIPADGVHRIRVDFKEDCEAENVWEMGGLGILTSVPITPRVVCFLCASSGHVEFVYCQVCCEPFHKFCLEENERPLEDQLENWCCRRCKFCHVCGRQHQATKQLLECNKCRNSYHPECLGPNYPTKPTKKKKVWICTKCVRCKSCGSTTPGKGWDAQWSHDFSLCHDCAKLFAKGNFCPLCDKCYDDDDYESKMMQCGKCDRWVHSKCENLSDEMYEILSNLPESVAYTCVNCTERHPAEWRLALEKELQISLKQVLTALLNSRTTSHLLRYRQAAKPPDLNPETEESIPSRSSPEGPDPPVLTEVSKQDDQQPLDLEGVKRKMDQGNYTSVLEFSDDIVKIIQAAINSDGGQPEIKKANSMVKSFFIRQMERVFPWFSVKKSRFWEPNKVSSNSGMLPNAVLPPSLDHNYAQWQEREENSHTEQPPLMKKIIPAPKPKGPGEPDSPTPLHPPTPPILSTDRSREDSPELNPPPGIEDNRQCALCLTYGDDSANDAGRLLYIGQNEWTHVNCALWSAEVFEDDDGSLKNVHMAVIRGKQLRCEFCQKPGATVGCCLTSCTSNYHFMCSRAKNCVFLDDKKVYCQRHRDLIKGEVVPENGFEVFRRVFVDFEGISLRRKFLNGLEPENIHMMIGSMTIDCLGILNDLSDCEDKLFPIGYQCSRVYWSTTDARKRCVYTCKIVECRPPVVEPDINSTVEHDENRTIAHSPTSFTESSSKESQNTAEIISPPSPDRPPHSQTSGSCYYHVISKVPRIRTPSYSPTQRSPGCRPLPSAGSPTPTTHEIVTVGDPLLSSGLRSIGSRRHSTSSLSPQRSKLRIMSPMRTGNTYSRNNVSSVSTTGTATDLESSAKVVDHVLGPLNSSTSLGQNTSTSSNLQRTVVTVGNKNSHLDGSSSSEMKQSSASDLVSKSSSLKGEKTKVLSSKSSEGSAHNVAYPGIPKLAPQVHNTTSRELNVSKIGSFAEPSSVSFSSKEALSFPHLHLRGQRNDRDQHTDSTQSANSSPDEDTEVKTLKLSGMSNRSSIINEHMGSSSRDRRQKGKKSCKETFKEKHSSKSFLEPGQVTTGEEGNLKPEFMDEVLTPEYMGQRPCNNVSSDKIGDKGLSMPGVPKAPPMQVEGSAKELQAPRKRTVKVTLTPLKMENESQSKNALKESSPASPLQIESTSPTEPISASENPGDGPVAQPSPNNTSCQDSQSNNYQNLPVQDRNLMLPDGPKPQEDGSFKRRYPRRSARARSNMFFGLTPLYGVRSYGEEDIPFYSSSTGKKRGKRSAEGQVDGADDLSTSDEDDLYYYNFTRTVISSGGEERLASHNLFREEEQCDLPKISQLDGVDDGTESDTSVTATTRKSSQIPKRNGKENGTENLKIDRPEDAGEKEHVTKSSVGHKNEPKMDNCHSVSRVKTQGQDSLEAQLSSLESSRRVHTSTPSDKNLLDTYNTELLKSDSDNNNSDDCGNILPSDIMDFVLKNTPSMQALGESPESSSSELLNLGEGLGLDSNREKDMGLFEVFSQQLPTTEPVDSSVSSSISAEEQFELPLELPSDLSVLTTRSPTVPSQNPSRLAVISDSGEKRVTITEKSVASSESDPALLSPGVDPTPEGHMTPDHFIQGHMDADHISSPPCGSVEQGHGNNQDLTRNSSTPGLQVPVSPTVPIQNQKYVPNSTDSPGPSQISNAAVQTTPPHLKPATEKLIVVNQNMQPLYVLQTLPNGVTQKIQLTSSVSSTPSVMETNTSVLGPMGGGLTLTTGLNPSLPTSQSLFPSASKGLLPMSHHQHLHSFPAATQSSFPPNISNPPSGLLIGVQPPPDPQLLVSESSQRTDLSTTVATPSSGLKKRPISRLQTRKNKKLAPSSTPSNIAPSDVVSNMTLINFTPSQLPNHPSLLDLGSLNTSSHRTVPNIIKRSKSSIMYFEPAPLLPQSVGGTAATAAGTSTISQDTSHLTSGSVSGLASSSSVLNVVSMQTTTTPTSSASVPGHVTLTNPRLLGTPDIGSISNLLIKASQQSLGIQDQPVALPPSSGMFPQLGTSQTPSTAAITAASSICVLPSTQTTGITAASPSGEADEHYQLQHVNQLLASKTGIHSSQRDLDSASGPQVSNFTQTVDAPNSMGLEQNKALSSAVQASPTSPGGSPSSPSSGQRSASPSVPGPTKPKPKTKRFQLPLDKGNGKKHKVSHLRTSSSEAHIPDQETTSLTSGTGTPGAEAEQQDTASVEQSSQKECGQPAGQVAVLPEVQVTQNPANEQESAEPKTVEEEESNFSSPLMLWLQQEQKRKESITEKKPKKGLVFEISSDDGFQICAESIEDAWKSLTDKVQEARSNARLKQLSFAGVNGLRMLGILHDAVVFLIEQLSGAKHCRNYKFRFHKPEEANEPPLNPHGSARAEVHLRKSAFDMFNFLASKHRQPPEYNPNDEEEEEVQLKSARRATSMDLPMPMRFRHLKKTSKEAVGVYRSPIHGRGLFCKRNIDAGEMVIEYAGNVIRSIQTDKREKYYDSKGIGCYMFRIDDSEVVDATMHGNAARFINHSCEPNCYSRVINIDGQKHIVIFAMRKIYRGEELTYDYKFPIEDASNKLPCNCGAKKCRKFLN
#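 Fluorescence polarization: 7 uM MLL-CXXC (stock) preincubated 5 min with compounds, then 50 nM fluorescein-HOX-A9 DNA (stock) added; 30 min ambient. Buffer 50 mM Tris-HCl pH 7.5, 50 mM NaCl, 1 mM DTT, 0.05% BSA.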
# ClpP mod – qHTS Assay for Activators of ClpP; AID 651965, 2013; purified B. subtilis ClpP, FRET peptide cleavage, 20 min; Potency, µM (highest dose often 57.5 µM), inactives show top-dose activity change, negative = active; 340,000 tested, 1.9% active; active = well fitted falling curve with a large enough effect; inconclusive = small, poorly fitted or top-dose-only effect; inactive = no such curve, though single readings can be large or run the other way; also: potency is read from the fitted curve at half-maximal effect; the source files actives as falling curves though it sought activators and does not explain the sign; nearly all actives have a fitted effect of over 65% in size
#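 Buffer: 100 mM Tris/HCl pH8, 100 mM KCl, 0.05% low protease BSA, 2.5% glycerol, 0.01% Tween-20. ClpP 10 microg/mL final; 20 min RT; delta FRET normalized to ADEP and DMSO controls.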
# Menin MLL FP FL – inhibitors of human menin-MLL interaction, wild-type MLL peptide. Fluorescence polarization, fluorescein-MLL peptide displacement from menin. FP activity change, % at 61.4 µM. 290,000 tested, under 10 active; active = well fitted curve in the direction sought with a large enough effect in the polarisation, not every such curve was filed as active; inconclusive = small, poorly fitted or top-dose-only effect, or effect the other way, or a change in a side signal; inactive = no such curve, though single readings can be large or run the other way; the % refers to the polarisation; also: % of control where 0% means no effect
# Menin-MLL TR inh – menin-MLL binding inhibition, Texas Red mutant peptide. O00255. Menin + Texas Red MLL mutant peptide, fluorescence polarization. Potency, µM (series often up to 61.6 µM), without a hit: at the highest dose FP activity change, negative = inhibition, actives largely listed as inhibitors. 270,000 tested, 0.23% active. AID 1768; active = well fitted inhibition curve with a large enough effect in the polarisation, with a control signal flat, not every such curve was filed as active; inconclusive = small, poorly fitted or top-dose-only effect, or effect the other way, or a change in a side signal; inactive = no such curve, though single readings can be large or run the other way; the % refers to the polarisation; also: potency is read from the fitted curve at half-maximal effect; % of control where 0% means no effect
# Epigenetic reg – regulators of epigenetic silencing causing reporter derepression in mouse cells; Potency, µM (series often up to 53.9 µM), for inactives: at the top dose GFP activation, most hits filed as activators; 280,000 tested, 0.2% active; murine LDR cells, GFP reporter derepression, 30 h; active = well fitted activation curve with a large enough effect; inconclusive = small, poorly fitted or top-dose-only effect; also: potency is read from the fitted curve at half-maximal effect; % of control where 0% means no effect; nearly all actives have a fitted effect of over 60% in size
#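 In this reporter-derepression format, murine cells bearing a silenced integrated CMV-GFP locus incubate with test compound (30 h, 37 C), then are washed and imaged; fluorescent objects of 20–120 um count as induced cells.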
# Numbers without * were called inactive; ? = inconclusive; nt = not tested or not shown; ! = repeats disagree; [ ] = remark or other dose. Rows were chosen to be rich in hits. Some 1.9% of all compounds tested hit in one or more screens of this group.
SMILES,PINK1 expr mod,MLL CXXC-DNA inh,ClpP mod,Menin MLL FP FL,Menin-MLL TR inh,Epigenetic reg
Cc1ccc(OCc2ccc(-c3nc(C#N)c(NCc4cccnc4)o3)o2)cc1,0.2%,nt,35.5µM*,nt,nt,-0.5%
CCOc1ccc(-c2nnc(-c3ccco3)o2)cc1OCC,10.9%,-8.8%,22.4µM*,0.5,-19.9%,1.0%
COc1cc2nc(C#N)nc(N)c2cc1OC,0.2%,nt,-1.3%,nt,nt,nt
CCN(C(=O)COC(=O)Cc1coc2cc(C)ccc12)c1c(N)n(Cc2ccccc2)c(=O)[nH]c1=O,-2.5%,nt,-0.9%,nt,nt,nt
CCOc1ccc(-c2cc(C(=O)N3CCCC3)c3ccccc3n2)cc1,14.2%,-2.8%,14.1µM*,nt,nt,nt
COC(=O)c1ccc2c(c1)C(=O)N(C1CCCCC1)C2=O,8.4%,4.1%,-7.0%,0.9,-6.7%,5.3%
CC(=O)Nc1ccc(S(=O)(=O)Oc2ccc(/C=C3\SC(N)=NC3=O)cc2)cc1,1.4%,2.0%,nt,-1.0,14.1µM*,-0.3%
COC(=O)CSc1nc(-c2ccc(C)cc2)c2c(c1C#N)CCCC2,-0.8%,4.1%,28.2µM*,2.8,-15.7%,-1.0%
COC(=O)c1c(C(=O)c2ccc(Br)cc2)n(C)c2ccccc12,6.4%,nt,-6.6%,nt,nt,nt
CCN1C(=NCc2cccc(C(F)(F)F)c2)N[C@@H](c2cccc(C(F)(F)F)c2)C(C(=O)OC)=C1C,-0.5%,nt,2.2%,nt,nt,nt
CCCCCCSc1cc(-c2nc3cc(C)ccn3c2NCCCC)ccc1OC,?,nt,15.8µM*,nt,nt,nt
CCc1cc(=O)oc2cc(OCC(N)=O)c(Cl)cc12,1.3%,6.9%,31.6µM*,8.3,nt,-0.5%
Cc1cc(=O)n2[nH]c(-c3ccc(Cl)cc3)cc2n1,-1.8%,-2.7%,28.2µM*,6.3,-3.2%,-1.0%
O=C(NCCc1ccccn1)c1cc(-c2cccc3ccccc23)nc2ccccc12,7.7%,4.1%,-27.1%,3.9,-1.4%,-1.0%
COc1cccc(NC(=O)CC(=O)c2ccccc2)c1,4.6%,9.6%,nt,-0.9,82.8%,nt
Cc1ncoc1C(=O)N1CCOc2ccc(CN3CCC(Oc4cccnc4)CC3)cc2C1,0.8%,nt,nt,nt,nt,nt
COc1ccc(N2CCN(CCCNC(=O)CCCn3c(=O)[nH]c4ccsc4c3=O)CC2)cc1,-1.8%,-0.9%,-7.3%,-0.9,-3.5%,-0.9%
Cc1ccc2[nH]c3c(=O)n(CCCN4CCOCC4)cnc3c2c1,0.3%,-4.8%,14.1µM*,-2.1,-3.7%,-1.0%
COc1cc(NC(=O)COC(=O)c2n[nH]c3ccccc23)c(C)cc1[N+](=O)[O-],44.7µM*,-3.0%,-0.3%,-0.7,?,0.0%
COc1ccc(NC(=O)C2CCN(S(=O)(=O)c3cccc4nonc34)CC2)cc1OC,20.6%,0.9%,nt,-0.2,15.1%,nt
N#CCCN1CCN(S(=O)(=O)c2ccc3c(c2)CCC3)CC1,-0.8%,nt,1.9%,nt,nt,nt
Cc1onc(-c2ccccc2)c1C(=O)NCCN1Cc2ccccc2OC(c2ccsc2)C1 (configuration not stated),2.0%,nt,nt,nt,nt,nt
CC(=O)N1CCN(C(=O)c2ccc(NS(=O)(=O)c3ccc(Cl)c(Cl)c3)cc2)CC1,-1.7%,nt,14.1µM*,nt,nt,nt
Cc1noc(C)c1CC(=O)N1CCOc2c(cc(-c3nc4ccccc4s3)cc2OC2CCOC2)C1 (configuration not stated),0.1%,nt,nt,nt,nt,nt
Cc1ccc(C2=NC(C(F)(F)F)(C(F)(F)F)c3c(n(-c4ccc(F)cc4)c(=O)[nH]c3=O)N2)cc1,39.8µM*,-4.2%,1.5%,2.6,-0.7%,-0.3%
SMILES,PINK1 expr mod,MLL CXXC-DNA inh,ClpP mod,Menin MLL FP FL,Menin-MLL TR inh,Epigenetic reg
CCCCOC(=O)Nc1nnc(/C=C/c2ccc(OC)cc2)s1,6.9%,7.2%,31.6µM*,1.4,12.9%,1.5%
COc1cc(/C=C2\CC(C(C)(C)C)C/C(=C\c3cc(OC)c(OC)c(OC)c3)C2=O)cc(OC)c1OC (configuration not stated),-0.4%,?,-2.1%,-15.8,7.94µM*,nt
CCOc1ccc2oc(-c3ccccc3)c(C(=O)O)c2c1,-0.4%,4.5%,-4.7%,-0.4,0.9%,-1.0%
Nc1nonc1C(=O)N/N=C/c1cc2c(cc1[N+](=O)[O-])OCO2,39.8µM*,1.4%,nt,nt,nt,nt
CCc1cc[n+](CC(=O)c2ccc(F)cc2)cc1C(=O)O,nt,nt,0.8%,nt,nt,nt
CCCCCc1nc2c(=O)n(C)c3ccccc3c2o1,-1.2%,-1.4%,-15.0%,3.8,?,-1.0%
O=S(=O)(c1ccc2c(c1)CCC2)N1CCNCC1,2.2%,nt,28.2µM*,nt,nt,nt
O=c1c2cc3c(cc2n(Cc2ccc(Cl)cc2)c(=O)n1Cc1nc(-c2ccccc2)no1)OCO3,3.2%,nt,-17.5%,nt,nt,8.1%
Cc1cc2oc(=O)c3c(c2cc1OCc1nn[nH]n1)CCCC3,2.0%[38.3 µM],-0.7%,25.1µM*,7.3,1.2%,-1.1%
CCCN1CCN(C(=O)Cn2c(-c3cccs3)cc3ccccc32)CC1,2.5%,nt,31.6µM*,nt,nt,-0.4%
CCn1nc(C(=O)Nc2ccc3nc(C)sc3c2)c2ccccc2c1=O,-3.1%,17.4%,20µM*,5.7,1.2%,-2.3%
COc1ccc(OC)c(-c2oc3ccccc3c(=O)c2O)c1,3.5%,10.3%,2.2%,16.6,-14.2%,2.9%
O=C(NC(=S)NCCN1CCOCC1)c1ccccc1Cl,0.0%,2.2%,-4.0%,1.4,10.5%,0.0%
CCC(=O)OC1C(N(C)C)CC(C)O[C@H]1O[C@H]1[C@H](C)[C@@H](O[C@H]2CC(OC)[C@@H](O)C(C)O2)[C@H](C)C(=O)O[C@@H](CC)[C@](C)(O)[C@@H](O)[C@H](C)C(=O)[C@@H](C)C[C@]1(C)O (some centres not stated),nt,7.0%,nt,1.9,-3.5%,nt
CCCCCC(=O)Nc1cc(N(C)C)nc2ccccc12,1.0%,4.8%,28.2µM*,1.8,4.6%,-1.0%
OCC[n+]1ccc(/C=C/c2c[nH]c3ccccc23)cc1,39.8µM*,?,1.3%,?,2.7%,1.9%
CCCCNC(=O)c1cnc2sc(N3CCCCCC3)nn2c1=O,2.5%,nt,25.1µM*,nt,nt,1.5%
CN1CCN(C(=O)Cn2c(-c3cccs3)cc3ccccc32)CC1,-1.3%,nt,28.2µM*,nt,nt,-1.2%
Cc1cc(C)c(S(=O)(=O)c2ccccc2)c(Cl)n1,-0.5%,2.6%,14.1µM*,-0.7,-0.3%,-2.2%
CCCCCc1cc(O)c2c(C)cc(=O)oc2c1,11.2µM*,-6.8%,-4.4%,4.7,4.2%,0.9%
COc1ccc(CNC(=O)c2cc3c(=O)n(Cc4cccs4)ccc3nc2C)cc1,-0.6%,nt,14.1µM*,nt,nt,0.0%
COC(=O)c1ccccc1NC(=O)C1CC=CCC1C(=O)O (configuration not stated),-1.5%,5.9%,22.4µM*,-0.2,1.7%,-11.1%
CSc1nccc(-c2cc(Cl)c3c(c2)CC(CNC(=O)c2ccc(C)nc2)O3)n1 (configuration not stated),1.9%,nt,nt,nt,nt,nt
